The results in this text go back to PubChem BioAssay (NCI).

Each structure is given as a SMILES string. About 79,000 compounds went through this panel and 15% of them were active in at least one assay; those are over-represented in the sample as a whole. Unmarked numbers belong to inactive results. The source made the active and inactive calls. Cut-off read from the data, not from the text of the source: active = growth inhibition above about 70%; inactive = the rest.

Assay [1] is described as follows: NCI Yeast Anticancer Drug Screen. Data for the rad50 strain (AID 155).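 Note: 0% = growth of vehicle-only cultures of the same strain.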 Particulars: S. cerevisiae rad50 strain growth inhibition, active compounds read high. The procedure, abridged:
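A DNA repair-deficient yeast mutant serves as the test organism; compound-induced growth inhibition is calculated against vehicle-treated cells.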

Assay [2] is described as follows: NCI Yeast Anticancer Drug Screen. Data for the mec2-1 strain (AID 157). Particulars: S. cerevisiae mec2-1 strain, active compounds read high. The procedure, abridged: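 Mutant yeast (mec2-1) grown with compound; growth inhibition relative to vehicle control reported.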
Assay [3] can be described thus: NCI Yeast Anticancer Drug Screen. Data for the sgs1 mgt1 strain (AID 161).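 Note: 0% = growth of cultures given vehicle only.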 Particulars: S. cerevisiae sgs1 mgt1 strain, active compounds read high. The procedure, abridged: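 Growth of a repair-deficient yeast mutant was monitored after compound treatment and expressed as inhibition relative to vehicle-treated cultures.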
Assay [4] can be described thus: NCI Yeast Anticancer Drug Screen. Data for the cln2 rad14 strain (AID 165).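 Note: 0% = growth equal to vehicle treated cultures.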 Particulars: S. cerevisiae cln2 rad14 strain, active compounds read high. The procedure, abridged:
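Readout is yeast growth inhibition versus vehicle-treated controls, using a strain with cln2 and rad14 alterations exposed to compound.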

Assay [5] is described as follows: NCI Yeast Anticancer Drug Screen. Data for the bub3 strain (AID 167). Particulars: S. cerevisiae bub3 mutant strain, active compounds read high. In outline:
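Inhibition values come from growth of compound-treated mutant yeast normalised to vehicle-treated controls.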

Assay [6] is described as follows: NCI Yeast Anticancer Drug Screen. Data for the mlh1 rad18 strain (AID 175). Particulars: S. cerevisiae mlh1 rad18 strain growth inhibition, active compounds read high. The procedure, abridged: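 Genetically defined yeast (DNA repair-deficient) exposed to compounds; growth inhibition determined relative to vehicle.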
The mark [7] stands for this setting: at 5.0 µM (retest, dose inferred, filed as 0.5).
The mark [8] stands for this setting: at 50.0 µM (retest, dose inferred, filed as 5.0).

Turning to `CC(C)(C)C1=NN=C2c3ccccc3C(=O)C21` (stereo not given), the growth inhibition in assay [1] (setting [7]) was 0%; in assay [1] (setting [8]) it was 57%; in assay [1] (at 50.0 µM), 68.2%; in assay [2] (setting [7]) it was -3%; in assay [2] (setting [8]), 44%; in assay [2] (at 50.0 µM), 9.45%. Besides, the growth inhibition in assay [3] (setting [7]) is -1%; in assay [3] (setting [8]), 60%; in assay [3] (at 50.0 µM), 53.2%; in assay [4] (setting [7]), -12%; in assay [4] (setting [8]), 14%; in assay [4] (at 50.0 µM), 58.9%. Further, the growth inhibition in assay [5] (setting [7]) was 19%; in assay [5] (setting [8]), 87% (active); in assay [5] (at 50.0 µM), 78.7% (active); in assay [6] (setting [7]), -3%; in assay [6] (setting [8]) it was 44%; in assay [6] (at 50.0 µM) it was 60.7%.
In the case of `CCCCCCCCCCCCn1cnc2ncnc(Cl)c21`, the growth inhibition in assay [1] (setting [7]) is 6%; in assay [1] (setting [8]), 48%; in assay [1] (at 50.0 µM), 98.2% (active); in assay [2] (setting [7]) it was 7%; in assay [2] (setting [8]), 54%; in assay [2] (at 50.0 µM), 99% (active). Moreover, the growth inhibition in assay [3] (setting [7]) is 11%; in assay [3] (setting [8]) it was 68%; in assay [3] (at 50.0 µM) it was 98.7% (active); in assay [4] (setting [7]), 2%; in assay [4] (setting [8]), 28%; in assay [4] (at 50.0 µM), 98.4% (active). For the same molecule, the growth inhibition is -4% in assay [5] (setting [7]); 41% in assay [5] (setting [8]); 98.8% (active) in assay [5] (at 50.0 µM); 6% in assay [6] (setting [7]); 63% in assay [6] (setting [8]); 98.6% (active) in assay [6] (at 50.0 µM).
On to `Cc1ccccc1NC(=O)c1cc2cc(N=Nc3ccccc3C(=O)O)ccc2oc1=O`, for which the growth inhibition was 7% in assay [1] (setting [7]); 81% (active) in assay [1] (setting [8]); 91.4% (active) in assay [1] (at 50.0 µM); -10% in assay [2] (setting [7]); 65% in assay [2] (setting [8]); 83.5% (active) in assay [2] (at 50.0 µM). For the same molecule, the growth inhibition is 15% in assay [3] (setting [7]); 90% (active) in assay [3] (setting [8]); 96.5% (active) in assay [3] (at 50.0 µM); 9% in assay [4] (setting [7]); 46% in assay [4] (setting [8]); 90.3% (active) in assay [4] (at 50.0 µM). Moreover, the growth inhibition in assay [5] (setting [7]) is 7%; in assay [5] (setting [8]), 78% (active); in assay [5] (at 50.0 µM) it was 82.7% (active); in assay [6] (setting [7]), 8%; in assay [6] (setting [8]) it was 49%; in assay [6] (at 50.0 µM), 96.5% (active).
As to `CCCCCCCCNc1ncnc2c1cnn2C`, the growth inhibition in assay [1] (setting [7]) was -2%; in assay [1] (setting [8]), 69%; in assay [1] (at 50.0 µM), 48.6%; in assay [2] (setting [7]), 4%; in assay [2] (setting [8]), 83% (active); in assay [2] (at 50.0 µM) it was 43%. Moreover, the growth inhibition was -2% in assay [3] (setting [7]); 85% (active) in assay [3] (setting [8]); 54.8% in assay [3] (at 50.0 µM); -9% in assay [4] (setting [7]); 61% in assay [4] (setting [8]); 98.8% (active) in assay [4] (at 50.0 µM). In addition, the growth inhibition in assay [5] (setting [7]) is 1%; in assay [5] (setting [8]) it was 87% (active); in assay [5] (at 50.0 µM), 97.8% (active); in assay [6] (setting [7]) it was 18%; in assay [6] (setting [8]), 86% (active); in assay [6] (at 50.0 µM), 49.9%.
With `O=S(=O)(Sc1ccccc1)C(c1ccccc1)c1ccccc1`, the growth inhibition is 3% in assay [1] (setting [7]); 72% (active) in assay [1] (setting [8]); -21.6% in assay [1] (at 50.0 µM); 2% in assay [2] (setting [7]); 71% (active) in assay [2] (setting [8]); -1.25% in assay [2] (at 50.0 µM). The growth inhibition in assay [3] (setting [7]) was 2%; in assay [3] (setting [8]) it was 66%; in assay [3] (at 50.0 µM) it was 14.1%; in assay [4] (setting [7]), 1%; in assay [4] (setting [8]) it was 28%; in assay [4] (at 50.0 µM), -12.8%. The growth inhibition in assay [5] (setting [7]) was -4%; in assay [5] (setting [8]) it was 97% (active); in assay [5] (at 50.0 µM), 62%; in assay [6] (setting [7]) it was 4%; in assay [6] (setting [8]), 72% (active); in assay [6] (at 50.0 µM), 6.85%.
For the molecule `COc1ccc(-c2n[nH]c(C(F)(F)F)c2N=NN(C)C)cc1OC`, the growth inhibition is 97% (active) in assay [1] (setting [7]); 98% (active) in assay [1] (setting [8]); 98.9% (active) in assay [1] (at 50.0 µM); 99% (active) in assay [2] (setting [7]); 99% (active) in assay [2] (setting [8]); 99.5% (active) in assay [2] (at 50.0 µM). In addition, the growth inhibition in assay [3] (setting [7]) is 99% (active); in assay [3] (setting [8]) it was 99% (active); in assay [3] (at 50.0 µM), 99.4% (active); in assay [4] (setting [7]), 99% (active); in assay [4] (setting [8]), 99% (active); in assay [4] (at 50.0 µM), 99.4% (active). The growth inhibition is 99% (active) in assay [5] (setting [7]); 99% (active) in assay [5] (setting [8]); 99.4% (active) in assay [5] (at 50.0 µM); 99% (active) in assay [6] (setting [7]); 99% (active) in assay [6] (setting [8]); 99.6% (active) in assay [6] (at 50.0 µM).
For `Cc1cc(O)ccc1C1(c2ccc(F)cc2)OC(=O)c2ccccc21` (stereo not given), the growth inhibition in assay [1] (setting [7]) was 31%; in assay [1] (setting [8]), 99% (active); in assay [1] (at 50.0 µM) it was 90.1% (active); in assay [2] (setting [7]), 32%; in assay [2] (setting [8]) it was 99% (active); in assay [2] (at 50.0 µM) it was 91.8% (active). The growth inhibition is 37% in assay [3] (setting [7]); 99% (active) in assay [3] (setting [8]); 88.2% (active) in assay [3] (at 50.0 µM); 31% in assay [4] (setting [7]); 97% (active) in assay [4] (setting [8]); 91.5% (active) in assay [4] (at 50.0 µM). Besides, the growth inhibition in assay [5] (setting [7]) is 29%; in assay [5] (setting [8]) it was 98% (active); in assay [5] (at 50.0 µM), 90.3% (active); in assay [6] (setting [7]), 45%; in assay [6] (setting [8]), 99% (active); in assay [6] (at 50.0 µM), 89.6% (active).
For the molecule `CCOC(=O)C1=C(Nc2ccc(Br)cc2)OC/C1=N\NC(=O)c1ccccc1O`, the growth inhibition in assay [1] (setting [7]) was 11%; in assay [1] (setting [8]), 11%; in assay [1] (at 50.0 µM) it was 50.6%; in assay [2] (setting [7]), -16%; in assay [2] (setting [8]) it was -16%; in assay [2] (at 50.0 µM), 53.5%. For the same molecule, the growth inhibition is 7% in assay [3] (setting [7]); 7% in assay [3] (setting [8]); 71.6% (active) in assay [3] (at 50.0 µM); 4% in assay [4] (setting [7]); 4% in assay [4] (setting [8]); 25.7% in assay [4] (at 50.0 µM). Besides, the growth inhibition in assay [5] (setting [7]) was 1%; in assay [5] (setting [8]), 1%; in assay [5] (at 50.0 µM), 66.8%; in assay [6] (setting [7]), 5%; in assay [6] (setting [8]), 5%; in assay [6] (at 50.0 µM), 67%.
In the case of `CCOc1ccc2nc3cc(Cl)ccc3[n+](C)c2c1`, the growth inhibition in assay [1] (setting [7]) is 20%; in assay [1] (setting [8]), 79% (active); in assay [1] (at 50.0 µM) it was 85.2% (active); in assay [2] (setting [7]) it was 14%; in assay [2] (setting [8]), 87% (active); in assay [2] (at 50.0 µM), 87.3% (active). The growth inhibition is 15% in assay [3] (setting [7]); 87% (active) in assay [3] (setting [8]); 82.8% (active) in assay [3] (at 50.0 µM); 10% in assay [4] (setting [7]); 74% (active) in assay [4] (setting [8]); 72.7% (active) in assay [4] (at 50.0 µM). In addition, the growth inhibition is 32% in assay [5] (setting [7]); 88% (active) in assay [5] (setting [8]); 83.9% (active) in assay [5] (at 50.0 µM); 15% in assay [6] (setting [7]); 81% (active) in assay [6] (setting [8]); 86.7% (active) in assay [6] (at 50.0 µM).
`CC1=C(C(=O)OCCc2ccc([N+](=O)[O-])cc2)C(c2ccccc2[N+](=O)[O-])C(C(=O)OC(C)C)=C(C)N1` (stereo not given): the growth inhibition in assay [1] (setting [7]) is 12%; in assay [1] (setting [8]), 93% (active); in assay [1] (at 50.0 µM) it was 69.6%; in assay [2] (setting [7]) it was 13%; in assay [2] (setting [8]), 94% (active); in assay [2] (at 50.0 µM) it was 74.3% (active). The growth inhibition in assay [3] (setting [7]) is 1%; in assay [3] (setting [8]), 87% (active); in assay [3] (at 50.0 µM), 75.7% (active); in assay [4] (setting [7]), 0%; in assay [4] (setting [8]), 80% (active); in assay [4] (at 50.0 µM) it was 68.4%. Besides, the growth inhibition is 4% in assay [5] (setting [7]); 89% (active) in assay [5] (setting [8]); 74.6% (active) in assay [5] (at 50.0 µM); 10% in assay [6] (setting [7]); 94% (active) in assay [6] (setting [8]); 68% in assay [6] (at 50.0 µM).
